# Experimental data published in ChEMBL document CHEMBL1961873, “Compounds: GSK PKIS; Assays: Nanosyn kinase panel” (2012).
# How the values were obtained:
# [1] = molecular target: T1, Ephrin type-B receptor 2 (Homo sapiens) (UniProt P29323); conditions: at 1 µM
# T1 sequence (whole entry): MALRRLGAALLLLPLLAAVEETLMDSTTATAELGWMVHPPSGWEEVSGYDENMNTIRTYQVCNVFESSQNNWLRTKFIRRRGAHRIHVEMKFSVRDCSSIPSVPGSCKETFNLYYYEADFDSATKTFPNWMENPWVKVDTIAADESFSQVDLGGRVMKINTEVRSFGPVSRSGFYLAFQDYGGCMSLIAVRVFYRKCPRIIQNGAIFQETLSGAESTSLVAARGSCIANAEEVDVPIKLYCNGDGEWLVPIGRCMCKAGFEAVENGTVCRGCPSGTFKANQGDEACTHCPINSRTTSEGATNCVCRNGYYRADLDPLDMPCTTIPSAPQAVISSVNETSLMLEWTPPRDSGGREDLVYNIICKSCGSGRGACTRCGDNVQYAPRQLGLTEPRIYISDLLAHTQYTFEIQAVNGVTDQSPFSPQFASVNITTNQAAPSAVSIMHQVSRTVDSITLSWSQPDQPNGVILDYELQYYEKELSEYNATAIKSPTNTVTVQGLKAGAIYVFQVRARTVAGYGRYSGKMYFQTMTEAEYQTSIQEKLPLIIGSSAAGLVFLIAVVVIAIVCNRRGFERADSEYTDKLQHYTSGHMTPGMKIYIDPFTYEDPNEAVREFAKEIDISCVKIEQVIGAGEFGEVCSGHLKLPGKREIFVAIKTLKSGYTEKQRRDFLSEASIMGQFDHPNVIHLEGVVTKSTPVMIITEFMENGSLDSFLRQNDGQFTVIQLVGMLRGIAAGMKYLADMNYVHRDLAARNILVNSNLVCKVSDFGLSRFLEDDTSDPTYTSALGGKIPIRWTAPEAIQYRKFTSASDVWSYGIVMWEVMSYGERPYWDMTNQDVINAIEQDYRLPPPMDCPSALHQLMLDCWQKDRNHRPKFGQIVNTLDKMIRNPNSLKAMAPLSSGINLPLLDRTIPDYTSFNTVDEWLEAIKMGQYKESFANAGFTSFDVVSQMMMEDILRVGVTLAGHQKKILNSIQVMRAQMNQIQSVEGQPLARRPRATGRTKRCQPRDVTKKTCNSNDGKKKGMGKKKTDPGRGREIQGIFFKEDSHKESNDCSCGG
# [2] = molecular target: T2, Ephrin type-B receptor 3 (Homo sapiens) (UniProt P54753); conditions: at 0.1 µM
# T2 sequence (whole entry): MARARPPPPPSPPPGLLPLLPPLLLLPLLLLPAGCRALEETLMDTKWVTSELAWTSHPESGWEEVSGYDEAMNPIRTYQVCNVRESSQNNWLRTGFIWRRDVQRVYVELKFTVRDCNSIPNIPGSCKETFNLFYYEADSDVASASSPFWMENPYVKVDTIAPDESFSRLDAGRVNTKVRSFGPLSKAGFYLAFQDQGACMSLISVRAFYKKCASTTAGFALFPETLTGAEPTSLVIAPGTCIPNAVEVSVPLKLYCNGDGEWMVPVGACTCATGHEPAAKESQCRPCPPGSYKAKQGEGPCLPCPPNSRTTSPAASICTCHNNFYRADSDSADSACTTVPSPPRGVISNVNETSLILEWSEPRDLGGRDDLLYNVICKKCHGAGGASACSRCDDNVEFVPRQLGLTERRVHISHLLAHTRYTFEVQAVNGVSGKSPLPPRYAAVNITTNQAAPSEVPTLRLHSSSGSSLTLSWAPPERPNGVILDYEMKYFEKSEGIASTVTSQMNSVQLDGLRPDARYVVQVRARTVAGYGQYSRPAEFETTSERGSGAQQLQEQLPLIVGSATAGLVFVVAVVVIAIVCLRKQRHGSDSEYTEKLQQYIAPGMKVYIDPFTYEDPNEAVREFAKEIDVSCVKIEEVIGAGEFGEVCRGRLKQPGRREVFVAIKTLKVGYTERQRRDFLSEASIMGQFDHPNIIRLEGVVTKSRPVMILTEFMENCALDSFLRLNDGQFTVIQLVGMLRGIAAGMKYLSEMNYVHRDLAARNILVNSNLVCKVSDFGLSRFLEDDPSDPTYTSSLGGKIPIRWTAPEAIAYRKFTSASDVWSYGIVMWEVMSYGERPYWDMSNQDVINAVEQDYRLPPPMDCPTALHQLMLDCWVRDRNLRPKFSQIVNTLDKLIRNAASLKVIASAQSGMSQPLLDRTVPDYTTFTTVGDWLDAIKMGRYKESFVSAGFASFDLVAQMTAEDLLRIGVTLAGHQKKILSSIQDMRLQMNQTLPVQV
# [3] = molecular target: T2, Ephrin type-B receptor 3 (Homo sapiens); conditions: at 1 µM
# [4] = molecular target: T3, Ephrin type-B receptor 4 (Homo sapiens) (UniProt P54760); conditions: at 0.1 µM
# T3 sequence (whole entry): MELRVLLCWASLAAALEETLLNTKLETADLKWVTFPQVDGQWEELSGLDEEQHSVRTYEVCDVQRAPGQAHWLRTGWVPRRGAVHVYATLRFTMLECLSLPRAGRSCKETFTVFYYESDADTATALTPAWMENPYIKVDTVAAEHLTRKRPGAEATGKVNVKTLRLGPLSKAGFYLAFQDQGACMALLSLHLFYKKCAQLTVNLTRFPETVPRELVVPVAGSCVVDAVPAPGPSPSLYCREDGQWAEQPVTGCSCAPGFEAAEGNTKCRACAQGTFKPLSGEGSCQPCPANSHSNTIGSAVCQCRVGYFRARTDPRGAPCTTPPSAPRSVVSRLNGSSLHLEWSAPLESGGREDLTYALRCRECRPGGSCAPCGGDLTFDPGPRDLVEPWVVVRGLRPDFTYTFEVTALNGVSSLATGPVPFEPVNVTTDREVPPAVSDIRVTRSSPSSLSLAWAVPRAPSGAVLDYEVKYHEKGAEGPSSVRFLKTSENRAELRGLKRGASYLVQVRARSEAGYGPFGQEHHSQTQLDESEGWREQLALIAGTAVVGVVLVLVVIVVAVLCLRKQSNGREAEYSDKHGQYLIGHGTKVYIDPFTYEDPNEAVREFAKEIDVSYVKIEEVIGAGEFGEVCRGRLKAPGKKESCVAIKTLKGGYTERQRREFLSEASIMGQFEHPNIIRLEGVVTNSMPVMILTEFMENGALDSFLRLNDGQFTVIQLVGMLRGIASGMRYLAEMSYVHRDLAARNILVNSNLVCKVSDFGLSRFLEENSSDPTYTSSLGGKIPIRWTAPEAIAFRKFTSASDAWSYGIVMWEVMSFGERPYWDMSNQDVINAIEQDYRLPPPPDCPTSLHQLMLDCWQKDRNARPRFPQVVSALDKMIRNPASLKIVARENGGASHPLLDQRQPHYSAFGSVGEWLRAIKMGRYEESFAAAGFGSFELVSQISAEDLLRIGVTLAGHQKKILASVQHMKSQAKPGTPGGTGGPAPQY
# [5] = molecular target: T3, Ephrin type-B receptor 4 (Homo sapiens); conditions: at 1 µM
# [6] = molecular target: Receptor tyrosine-protein kinase erbB-2 (Homo sapiens) (UniProt P04626); conditions: at 0.1 µM
# [7] = molecular target: Receptor tyrosine-protein kinase erbB-2 (Homo sapiens) (UniProt P04626); conditions: at 1 µM
# [8] = molecular target: Receptor tyrosine-protein kinase erbB-4 (Homo sapiens) (UniProt Q15303); conditions: at 0.1 µM
# [9] = molecular target: Receptor tyrosine-protein kinase erbB-4 (Homo sapiens) (UniProt Q15303); conditions: at 1 µM
# [10] = molecular target: Tyrosine-protein kinase Fer (Homo sapiens) (UniProt P16591); conditions: at 0.1 µM
# Tyrosine-protein kinase Fer (Homo sapiens), sequence (P16591 whole entry, looked up): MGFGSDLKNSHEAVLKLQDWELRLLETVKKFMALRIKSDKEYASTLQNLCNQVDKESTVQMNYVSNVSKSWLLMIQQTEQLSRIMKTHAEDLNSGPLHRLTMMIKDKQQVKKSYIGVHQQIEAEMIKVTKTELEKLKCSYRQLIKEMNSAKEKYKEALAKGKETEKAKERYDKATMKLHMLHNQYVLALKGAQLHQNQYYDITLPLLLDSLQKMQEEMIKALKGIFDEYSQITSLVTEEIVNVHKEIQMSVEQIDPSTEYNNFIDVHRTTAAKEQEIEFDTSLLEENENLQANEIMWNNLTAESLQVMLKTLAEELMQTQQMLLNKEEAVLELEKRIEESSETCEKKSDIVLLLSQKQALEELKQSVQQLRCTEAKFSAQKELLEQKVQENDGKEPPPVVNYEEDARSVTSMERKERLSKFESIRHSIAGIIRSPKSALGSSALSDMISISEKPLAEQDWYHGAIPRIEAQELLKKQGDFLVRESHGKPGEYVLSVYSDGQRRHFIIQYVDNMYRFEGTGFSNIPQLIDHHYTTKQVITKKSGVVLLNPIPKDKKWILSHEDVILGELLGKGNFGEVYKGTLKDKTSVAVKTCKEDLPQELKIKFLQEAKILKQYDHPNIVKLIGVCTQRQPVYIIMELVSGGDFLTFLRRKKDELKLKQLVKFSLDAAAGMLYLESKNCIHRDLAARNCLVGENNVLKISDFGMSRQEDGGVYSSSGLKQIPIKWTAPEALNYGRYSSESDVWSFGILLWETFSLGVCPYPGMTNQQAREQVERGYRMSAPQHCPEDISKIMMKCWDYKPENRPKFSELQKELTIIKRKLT
# [11] = molecular target: Tyrosine-protein kinase Fer (Homo sapiens) (UniProt P16591); conditions: at 1 µM
# [12] = molecular target: Tyrosine-protein kinase Fes/Fps (Homo sapiens) (UniProt P07332); conditions: at 0.1 µM
# Tyrosine-protein kinase Fes/Fps (Homo sapiens), sequence (P07332 whole entry): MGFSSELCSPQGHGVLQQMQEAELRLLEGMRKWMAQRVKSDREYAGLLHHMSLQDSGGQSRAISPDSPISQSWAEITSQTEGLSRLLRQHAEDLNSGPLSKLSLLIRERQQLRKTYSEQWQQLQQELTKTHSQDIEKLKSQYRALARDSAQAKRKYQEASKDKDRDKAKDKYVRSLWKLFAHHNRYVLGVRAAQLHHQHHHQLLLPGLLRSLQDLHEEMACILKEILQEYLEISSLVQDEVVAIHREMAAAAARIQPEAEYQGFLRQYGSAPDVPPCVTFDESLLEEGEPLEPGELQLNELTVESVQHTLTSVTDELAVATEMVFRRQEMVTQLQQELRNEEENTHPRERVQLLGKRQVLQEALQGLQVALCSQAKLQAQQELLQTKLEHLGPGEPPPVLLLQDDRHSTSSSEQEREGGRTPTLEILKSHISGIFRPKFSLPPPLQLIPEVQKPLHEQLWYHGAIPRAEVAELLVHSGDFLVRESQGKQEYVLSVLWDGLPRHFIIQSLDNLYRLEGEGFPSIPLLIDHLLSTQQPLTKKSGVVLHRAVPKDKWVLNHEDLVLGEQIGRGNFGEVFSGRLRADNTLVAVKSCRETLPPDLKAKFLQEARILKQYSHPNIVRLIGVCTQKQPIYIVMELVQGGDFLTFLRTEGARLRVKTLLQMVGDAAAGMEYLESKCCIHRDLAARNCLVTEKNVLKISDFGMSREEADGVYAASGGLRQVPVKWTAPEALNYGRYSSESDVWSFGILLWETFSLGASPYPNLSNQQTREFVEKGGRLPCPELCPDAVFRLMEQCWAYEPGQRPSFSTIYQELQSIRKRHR
# [13] = molecular target: Tyrosine-protein kinase Fes/Fps (Homo sapiens) (UniProt P07332); conditions: at 1 µM
# [14] = molecular target: Fibroblast growth factor receptor 1 (Homo sapiens) (UniProt P11362); conditions: at 0.1 µM
# Fibroblast growth factor receptor 1 (Homo sapiens), sequence (P11362 22-822 limits assumed): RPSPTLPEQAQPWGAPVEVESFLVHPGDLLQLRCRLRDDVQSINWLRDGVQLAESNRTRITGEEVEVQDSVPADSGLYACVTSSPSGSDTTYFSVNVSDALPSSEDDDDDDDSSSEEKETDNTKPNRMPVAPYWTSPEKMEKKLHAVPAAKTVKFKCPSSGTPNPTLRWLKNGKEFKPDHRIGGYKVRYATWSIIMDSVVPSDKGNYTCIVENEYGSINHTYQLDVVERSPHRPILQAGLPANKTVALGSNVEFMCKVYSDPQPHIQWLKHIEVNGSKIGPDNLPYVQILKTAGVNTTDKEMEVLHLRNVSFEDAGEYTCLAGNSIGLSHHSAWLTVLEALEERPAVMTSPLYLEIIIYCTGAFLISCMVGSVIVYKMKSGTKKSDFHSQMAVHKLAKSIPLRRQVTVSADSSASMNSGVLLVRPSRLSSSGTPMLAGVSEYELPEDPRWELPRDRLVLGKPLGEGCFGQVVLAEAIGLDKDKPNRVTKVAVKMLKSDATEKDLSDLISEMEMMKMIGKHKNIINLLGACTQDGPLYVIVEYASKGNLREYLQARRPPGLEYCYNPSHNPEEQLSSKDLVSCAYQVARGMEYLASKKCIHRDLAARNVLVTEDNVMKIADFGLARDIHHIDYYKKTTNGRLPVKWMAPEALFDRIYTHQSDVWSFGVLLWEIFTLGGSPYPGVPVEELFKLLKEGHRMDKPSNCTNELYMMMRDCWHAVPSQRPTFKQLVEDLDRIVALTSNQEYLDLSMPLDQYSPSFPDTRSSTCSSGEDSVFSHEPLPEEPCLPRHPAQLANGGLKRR
# [15] = molecular target: Fibroblast growth factor receptor 1 (Homo sapiens) (UniProt P11362); conditions: at 1 µM
# [16] = molecular target: Fibroblast growth factor receptor 2 (Homo sapiens) (UniProt P21802); conditions: at 0.1 µM
# Fibroblast growth factor receptor 2 (Homo sapiens), sequence (P21802 22-821 limits assumed): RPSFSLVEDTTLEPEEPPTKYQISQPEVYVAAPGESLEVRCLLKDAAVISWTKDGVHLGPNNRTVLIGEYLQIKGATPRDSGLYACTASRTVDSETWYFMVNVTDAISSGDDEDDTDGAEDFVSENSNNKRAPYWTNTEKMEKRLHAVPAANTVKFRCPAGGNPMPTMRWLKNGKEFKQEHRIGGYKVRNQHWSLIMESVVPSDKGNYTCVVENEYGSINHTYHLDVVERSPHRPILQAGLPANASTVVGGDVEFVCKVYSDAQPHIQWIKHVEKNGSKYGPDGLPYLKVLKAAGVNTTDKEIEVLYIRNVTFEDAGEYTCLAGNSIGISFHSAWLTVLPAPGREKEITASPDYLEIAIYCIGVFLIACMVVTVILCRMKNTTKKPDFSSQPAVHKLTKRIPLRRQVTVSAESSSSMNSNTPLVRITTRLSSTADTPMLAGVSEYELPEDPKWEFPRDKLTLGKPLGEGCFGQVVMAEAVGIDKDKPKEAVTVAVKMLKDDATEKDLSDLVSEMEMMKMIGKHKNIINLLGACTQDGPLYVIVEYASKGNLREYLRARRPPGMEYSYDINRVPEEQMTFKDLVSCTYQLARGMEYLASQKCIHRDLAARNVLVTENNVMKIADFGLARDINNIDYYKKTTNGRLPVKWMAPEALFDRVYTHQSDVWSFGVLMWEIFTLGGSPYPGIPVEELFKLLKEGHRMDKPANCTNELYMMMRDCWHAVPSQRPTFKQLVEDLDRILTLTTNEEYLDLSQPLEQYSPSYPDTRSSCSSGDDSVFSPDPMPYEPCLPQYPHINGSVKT
# [17] = molecular target: Fibroblast growth factor receptor 2 (Homo sapiens) (UniProt P21802); conditions: at 1 µM
# [18] = molecular target: Fibroblast growth factor receptor 3 (Homo sapiens) (UniProt P22607); conditions: at 0.1 µM
# Fibroblast growth factor receptor 3 (Homo sapiens), sequence (P22607 23-806 limits assumed): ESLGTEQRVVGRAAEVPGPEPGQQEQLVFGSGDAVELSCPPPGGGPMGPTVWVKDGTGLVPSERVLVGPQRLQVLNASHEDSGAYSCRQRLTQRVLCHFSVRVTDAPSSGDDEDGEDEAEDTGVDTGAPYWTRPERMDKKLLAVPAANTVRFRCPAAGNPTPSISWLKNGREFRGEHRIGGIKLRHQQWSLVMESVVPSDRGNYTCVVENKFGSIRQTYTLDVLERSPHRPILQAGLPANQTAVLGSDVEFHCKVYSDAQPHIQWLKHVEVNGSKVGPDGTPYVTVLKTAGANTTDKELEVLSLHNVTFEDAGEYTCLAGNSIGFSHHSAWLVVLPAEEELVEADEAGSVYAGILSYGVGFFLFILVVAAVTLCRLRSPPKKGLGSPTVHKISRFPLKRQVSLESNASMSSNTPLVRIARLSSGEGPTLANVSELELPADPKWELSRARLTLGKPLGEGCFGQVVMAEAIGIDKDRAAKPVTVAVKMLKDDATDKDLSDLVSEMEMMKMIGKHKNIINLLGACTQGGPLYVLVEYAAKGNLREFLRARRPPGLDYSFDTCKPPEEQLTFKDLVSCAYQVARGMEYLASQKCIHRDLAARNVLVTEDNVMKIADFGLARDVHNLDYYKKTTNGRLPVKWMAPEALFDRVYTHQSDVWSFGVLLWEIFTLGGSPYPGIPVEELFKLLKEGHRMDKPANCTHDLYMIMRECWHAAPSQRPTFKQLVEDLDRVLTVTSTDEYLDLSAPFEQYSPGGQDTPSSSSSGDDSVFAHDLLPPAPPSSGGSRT
# [19] = molecular target: Fibroblast growth factor receptor 3 (Homo sapiens) (UniProt P22607); conditions: at 1 µM
# [20] = molecular target: Fibroblast growth factor receptor 4 (Homo sapiens) (UniProt P22455); conditions: at 0.1 µM;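 also: values are mean percent inhibition of FGFR4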
# Fibroblast growth factor receptor 4 (Homo sapiens), sequence (P22455 22-802 limits assumed): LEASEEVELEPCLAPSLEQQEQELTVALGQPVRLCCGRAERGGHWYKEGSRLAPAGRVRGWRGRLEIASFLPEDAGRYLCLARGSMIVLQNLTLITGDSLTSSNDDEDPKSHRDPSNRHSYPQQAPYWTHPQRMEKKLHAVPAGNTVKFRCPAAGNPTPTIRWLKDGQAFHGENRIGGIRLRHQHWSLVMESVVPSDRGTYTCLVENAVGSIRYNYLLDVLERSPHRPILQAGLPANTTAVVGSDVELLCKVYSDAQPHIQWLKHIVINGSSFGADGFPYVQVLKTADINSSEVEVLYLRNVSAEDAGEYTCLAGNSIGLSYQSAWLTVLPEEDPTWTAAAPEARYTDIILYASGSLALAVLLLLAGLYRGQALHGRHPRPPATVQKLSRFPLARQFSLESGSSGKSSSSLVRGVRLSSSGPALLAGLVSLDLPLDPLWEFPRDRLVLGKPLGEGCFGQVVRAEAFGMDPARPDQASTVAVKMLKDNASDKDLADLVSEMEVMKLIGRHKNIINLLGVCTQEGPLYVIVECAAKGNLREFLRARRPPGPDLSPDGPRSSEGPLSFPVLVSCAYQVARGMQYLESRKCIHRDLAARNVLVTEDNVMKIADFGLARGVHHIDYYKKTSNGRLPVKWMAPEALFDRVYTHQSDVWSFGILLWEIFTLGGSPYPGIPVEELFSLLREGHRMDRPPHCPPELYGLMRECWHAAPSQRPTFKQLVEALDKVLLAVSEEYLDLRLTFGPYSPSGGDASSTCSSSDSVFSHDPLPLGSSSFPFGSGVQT
SMILES,inhibition [1] [%],inhibition [2] [%],inhibition [3] [%],inhibition [4] [%],inhibition [5] [%],inhibition [6] [%],inhibition [7] [%],inhibition [8] [%],inhibition [9] [%],inhibition [10] [%],inhibition [11] [%],inhibition [12] [%],inhibition [13] [%],inhibition [14] [%],inhibition [15] [%],inhibition [16] [%],inhibition [17] [%],inhibition [18] [%],inhibition [19] [%],inhibition [20] [%]
CC1=C(C(=O)Nc2cc(Cl)c3[nH]ncc3c2)C(c2ccc(C(F)(F)F)cc2)CC(=O)N1 (centres undefined),6.01,5.62,2.94,-1.21,0.29,2.74,1.78,11.9,31.2,4.27,3.32,2.07,2.33,-0.25,2.9,3.38,3.56,9.2,3.77,2.42
COc1cc(N2CCN(C(C)C)CC2)ccc1Nc1nc(Nc2ccc(F)cc2C(N)=O)c2cc[nH]c2n1,1.15,2.78,2.03,1.77,1.31,2.4,3.8,35.2,76.8,62.8,82.8,39.9,81.7,6.98,2.33,7.72,3.84,7.85,3.24,4.7
c1cc(-c2cnn3nc(N4CCOCC4)ccc23)nc(NC2CC2)n1,9.21,2.88,3.96,0.45,1.96,1.45,1.94,13.6,15.3,0.53,1.58,3.42,4.53,8.29,9.37,4.74,11.4,6.59,10.9,1.73
O=S(=O)(CCNCc1ccc(-c2ccc3ncnc(Nc4ccc(OCc5cccc(F)c5)c(Cl)c4)c3c2)o1)c1ccccc1,13,4.95,4.03,0.96,2.99,43.9,60.5,36.4,89,3.86,4.93,4.42,4.26,3.65,8.42,7.23,11.6,7.36,6.93,-5.68
O=C(Nc1n[nH]c2cc(-c3ccc(F)cc3)ccc12)C1CC1,7.07,5.69,1.87,1.47,2.87,1.75,-0.76,6.81,11.6,5.3,1.55,1.98,2.43,3.72,5.84,1.37,3.08,4.83,3.2,-1.21
CC(C)(CO)CNC(=O)c1ccc2c(c1)/C(=N/Nc1ccc(S(N)(=O)=O)cc1)C(=O)N2,7.99,-0.32,0.79,-2.31,-0.62,0.9,3.86,4.68,7.73,-7.05,–,-0.1,0.22,-4.71,1.07,0.16,6.9,4.13,5.3,0.38
CCn1c(-c2nonc2N)nc2c(C#CC(C)(C)O)ncc(OC3CCNCC3)c21,4.11,3.01,4.06,1.92,1.63,5.64,3.93,5.65,10.3,-0.68,3.91,2.9,5.88,1.54,-4.66,9.23,11.4,7.92,2.73,6.43
